Source: PubChem BioAssay (EPA / NIEHS)
Active and inactive are the calls of the source. Rule for the calls: active = hit-call score of the fitted dose curve at least 0.9, where 1 is the maximum; inactive = score below 0.9.

Each molecule was assayed on Alpha-fetoprotein (AFP) gene, AFP (gene 174) (assay: LTEA_HepaRG_AFP: Life Technologies and Expression Analysis (LTEA) Assay for Alpha-fetoprotein (AFP) gene using HepaRG (AID 2283472;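 for AC50: AFP transcript by TaqMan qRT-PCR normalized to ACTB GAPDH and POLR2A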)). Settings: mRNA level, 48 h; actives raise or lower the signal.
Description: It is a marker of Undifferentiated hepatocyte.Data from the assay component LTEA_HepaRG_AFP was analyzed into 1 endpoint. This assay endpoint, LTEA_HepaRG_AFP, was analyzed with bidirectional fitting relative to DMSO as the negative control and baseline of activity. Using a type of inducible reporter, measures of mRNA induction for gain or loss-of-signal activity can be used to understand regulation of transcription factor activity. To generalize the intended target to other relatable targets, this assay endpoint is annotated to the background measurement intended target family, where the subfamily is assay control.
A total of 1060 chemcials from the ToxCast library were tested in eight-point concentration-response experiments. Cell culture and cytotoxicity assays were conducted at Thermo Fisher Scientific's Custom Services facility (Madison, WI). A single lot of human HepaRG cells (Thermo Fisher Scientific, Frederick, MD) was used for the cell culture experiments. 96-well format collagen type I coated plates of human HepaRG cells were prepared using established methods. Briefly, cryopreserved HepaRG cells were thawed, plated at a density of approximately 100,000 cells/well in HepaRG Thaw, Plate, and General Purpose media (HPRG770, Thermo Fisher Scientific), and incubated for 48 hours. 0.5% DMSO was selected as vehicle control to balance the requisite need of DMSO in HepaRG cultures to maintain differentiation (for example, baseline metabolism, proportions of hepatocytes vs. cholangiocytes), while enabling further hepatic receptor pathway activation (for example, PXR and CAR) in response to chemical exposure. 48 hours after plating, the culture medium was replaced with HepaRG Serum-Free Incudtion Media. Cells were exposed to each test chemical in duplicate and maintained in CO2 incubators for another 48 hours. Chemical plates were thawed to room temperature and 200x concentrations of treatment groups were prepared. 8-point conentration-reponse curves were made with the highest exposure at 100 uM, followed by half-log dilutions, all in 0.5% DMSO. Each test plate contained variouse controls, induction positive controls (1mM phenobarbital), cytotoxicity positive controls ([…] aflatoxin B1), vehicle controls (0.5% DMSO), and total lysis controls (0.5% DMSO). Cell morphology images were taken using an Essen IncuCyte FLR automated microscope, with six 96-well plates imaged in about 24 minutes. Images were captured and exported and JPEG files. Spent culture media was transfered to black-well plates for the LDH assay, and remaining media was sorted at -80 C for later use. Cells were treated with RLT buffer and frozen until shipped for gene expression analysis. Total RNA was isolated from the cell suspension in 75 uL of Buffer RLT (Qiagen, Germantown, MD 20874) by Quintiles/Expression Analysis (Durham, NC) using a custom isolation procedure. Total RNA from each plate well was transferred to a preamplification plate. Fluidigm's 96.96 Dynamic ArrayTM (Fluidigm, Amsterdam, the Netherlands) technology was used for gene expression analyses by quantitative reverse transcription polymerase chain reaction (qRT-PCR, performed by Quintiles/Expression Analysis, Durham, NC)89. Standard TaqManTM Assays (Applied Biosystems/ThermoFisher Scientific, Foster City, CA) were used to assess the expression of 93 genes selected based on their selectivity and sensitivity to important hepatic receptors known to be modulated by environmental chemicals; importance in human hepatocyte functionality; and hepatotoxicity. Three "housekeeping" endogenous control genes were also included and used for normalization: actin beta (ACTB), Glyceraldehyde 3 phosphate dehydrogenase (GAPDH) and RNA Polymerase II Subunit A (POLR2A). qRT-PCR was conducted according to the manufacturer's protocol.

Compound	outcome	AC50
c1ccc2c(c1)ccc1ccccc12	inactive	
Oc1cccc(O)c1	inactive	
CCN(CC)CCNc1ccc(CNC=O)c2sc3ccc(OC)cc3c(=O)c12		11.5 µM (active)
COCC(C)OCC(C)O (stereo not given)	inactive	
C#C[C@]1(O)CC[C@H]2[C@@H]3CCC4=CC(=O)CC[C@@H]4[C@H]3CC[C@@]21C	inactive	
CCCCC(CC)COC(=O)CCCCC(=O)OCC(CC)CCCC (stereo not given)	inactive	
CCCCCCCCCCCCc1ccccc1S(=O)(=O)O		80 µM (active)
CCCCC(CC)COC(=O)CCCCC(=O)OCc1ccccc1 (stereo not given)	inactive	
CCCCCCCCCCCCN1CCCC1=O	inactive	
Oc1cc2ccccc2c2ccccc12	inactive	
Cc1oc(-c2ccccc2)nc1CCOc1ccc(C[C@H](Nc2ccccc2C(=O)c2ccccc2)C(=O)O)cc1	inactive	
CCCCCCCC(=O)O	inactive	
CCCCOCCO	inactive	
OCCC(F)(F)C(F)(F)C(F)(F)C(F)(F)C(F)(F)C(F)(F)F	inactive	
C=C(C)C(=O)OCCC(F)(F)C(F)(F)C(F)(F)C(F)(F)C(F)(F)C(F)(F)F	inactive	
CC1=C(/C=C/C(C)=C/C=C/C(C)=C/C(=O)O)C(C)(C)CCC1		35.9 µM (active)
CC(C)(C)CC(C)(C)c1ccc(O)c(-n2nc3ccccc3n2)c1	inactive	
CC[C@H](C)[C@@H](C(=O)O)n1sc2ccccc2c1=O	inactive	
Cc1cc(C)c(O)c(C)c1	inactive	
NC(=O)N1C(=O)C(C(=O)c2cc(Cl)cs2)c2cc(F)c(Cl)cc21 (stereo not given)	inactive	

Compound	outcome	AC50
CC(=O)CC(C)(C)O	inactive	
CCc1nn(C2CCCCC2)c2cc(C3(C#N)CCC(C(=O)O)CC3)ccc12 (stereo not given)		64 µM (active)
OC1CCCCC1	inactive	
CC(C)(C)c1ccc(O)c(C(C)(C)C)c1	inactive	
CC(C)(C)c1cc(C(C)(C)C)c(O)c(C(C)(C)C)c1		39.8 µM (active)
OC1CCC(C2CCCCC2)CC1 (stereo not given)	inactive	
COCC(C)O (stereo not given)	inactive	
COc1ccc([N+](=O)[O-])cc1N	inactive	
COC(=O)CCCCC(=O)OC	inactive	
c1ccc2cc3c(ccc4ccccc43)cc2c1		25.9 µM (active)
ClC1=C(Cl)C(Cl)(Cl)C(Cl)=C1Cl	inactive	
c1ccc2c(c1)Cc1ccccc1-2	inactive	
CC(C)(C)c1cccc(C(C)(C)C)c1O	inactive	
O=C(O)c1ccccc1C(c1ccc(O)cc1)c1ccc(O)cc1	inactive	
CCC(=C(c1ccc(O)cc1)c1ccc(OCCN(C)C)cc1)c1ccccc1	inactive	
CCOC(=O)CC(O)(CC(=O)OCC)C(=O)OCC	inactive	
O=c1c(-c2ccc(O)cc2)coc2cc(O)ccc12	inactive	
CC(=O)NC1(c2cccc(F)c2)CCN(CC[C@@]2(c3ccc(Cl)c(Cl)c3)CN(c3ccccc3)C(=O)CO2)CC1		13.1 µM (active)
O=C(O)Cc1cc(I)c(Oc2cc(I)c(O)c(I)c2)c(I)c1		37.5 µM (active)
C[C@@H]1C[C@H]2[C@@H]3CCC4=CC(=O)C=C[C@]4(C)[C@@]3(F)[C@@H](O)C[C@]2(C)[C@@]1(O)C(=O)COP(=O)(O)O	inactive	
